# Assay outcomes: PubChem, National Center for Advancing Translational Sciences (NCATS)
# HT1080 IDH1KD tx = toxicity to HT-1080 IDH1 knockdown cells (counter line) | Potency, µM (doses to about 46.1 µM), inactives show at the top dose activity, negative = toxicity, actives largely listed as cytotoxic | HT-1080 IDH1 knockdown viability, ATP luminescence, 48 h | AID 686971 | hit rate 2% among 360,000;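 also: 0% = DMSO wells and -100% = cell-free medium wells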
#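 Viability of IDH1-knockdown HT-1080 fibrosarcoma cells was assessed by CellTiter-Glo after 48 h at 37 °C with titrated compound; concentration-effect curves were classified by fit quality and response size.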
# KB-3-1 cytotox = kills parental KB-3-1 adenocarcinoma cells. Potency, µM (titrated, usually from 46.1 µM), actives largely listed as cytotoxic. AID 1347075. hit rate 1.4% among 400,000. KB-3-1 viability, CellTiter-Glo ATP luminescence, 72 h; also: nearly all actives have a fitted effect of over 60% in size
#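 Using CellTiter-Glo luminescence, growth of non-resistant KB-3-1 adenocarcinoma cells is assessed 72 h after pin-tool compound addition at 37 °C. Normalized responses across the concentration series yield fitted curves.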
# KB-V1 MDR tox = kills drug-selected multidrug resistant KB-V1 cells | Potency, µM (highest dose often 46.1 µM), hits mostly cytotoxic | hit rate 3.4% among 400,000 | AID 1347076 | KB-V1 MDR cells viability, CellTiter-Glo, 72 h; also: nearly all actives have a fitted effect of over 60% in size
#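 KB-V1 MDR subline cells in DMEM (phenol-red free, 10% FBS) exposed to compounds in qHTS concentration series for 72 h at 37 degrees C. Viability read by CellTiter-Glo luminescence; concentration-effect curves fitted after normalization and correction.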
# HT1080-NT tox = kills 2HG-producing HT-1080-NT fibrosarcoma cells. HT-1080-NT fibrosarcoma viability, CellTiter-Glo ATP luminescence, 48 h. Potency, µM (titrated, usually from 46.1 µM), for inactives: at the top dose activity, negative = less viability, usual class: cytotoxic. hit rate 1.6% among 360,000;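 also: NT is the 2HG producing partner of a matched IDH1 knockdown line; 0% = DMSO-treated cells and -100% = media-only wells without cells; nearly all actives have a fitted effect of over 55% in size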
#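 HT-1080-NT fibrosarcoma cells (2HG-overproducing), 750 cells/well in RPMI with 5% FBS, dosed after 2 h and incubated 48 h at 37C. CellTiter-Glo luminescence normalized to DMSO and no-cell wells; concentration-response curves fitted and classed.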
# TDP1 cell CPT = growth inhibition of DT40 Tdp1-/-;hTDP1 cells with camptothecin (screen for TDP1 inhibitors) | chicken DT40 Tdp1-/-;hTDP1 cells + 20 nM CPT, ATP luminescence, 48 h | Potency, µM (doses to about 46.2 µM), for the others: at the top dose activity change, negative = growth inhibition, most hits filed as inhibitors | hit rate 12% among 420,000; also: nearly all actives have a fitted effect of over 55% in size
#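 Cell growth measured by CellTiter-Glo luminescence after a minimum 48 h, 37 C compound exposure with 20 nM CPT in Tdp1-knockout DT40 cells stably expressing hTDP1, seeded 400/well; qHTS titration format.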
# DT40 TDP1 no CPT = qHTS for Inhibitors of human tyrosyl-DNA phosphodiesterase 1 (TDP1): qHTS in cells in absence of CPT. DT40 Tdp1-/- hTDP1 cells, no CPT, ATP luminescence, 48 h. Potency, µM (highest dose often 46.2 µM), inactives show at the highest dose activity change, negative = growth inhibition, most hits filed as inhibitors. hit rate 15% among 420,000. AID 686978, 2013; also: nearly all actives have a fitted effect of over 55% in size
#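 Cells were dispensed at 400 per well, compounds added by pin tool, plates incubated ≥48 hr at 37 °C, then CellTiter-Glo added for 30 min at room temperature before luminescence reading. Line: DT40 Tdp1-/- complemented with hTDP1; camptothecin omitted.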
# * marks the source's active call; other numbers are inactive results; i = inactive; u = inconclusive; x = no result given. A selection: hits, their analogues and other compounds. The true share with any hit is near 19%. Calls follow the shape of the dose curve; as a rule, active = well fitted curve in the direction sought with a large enough effect; inconclusive = small, poorly fitted or top-dose-only effect, or another doubt; inactive = no such curve, though single readings can be large; an effect the other way counts as inactive or inconclusive. Unless noted, % is scaled to controls: 0 for no effect and ±100 for the full control effect; potency is read from the fitted curve at half-maximal effect.
SMILES,HT1080 IDH1KD tx,KB-3-1 cytotox,KB-V1 MDR tox,HT1080-NT tox,TDP1 cell CPT,DT40 TDP1 no CPT
COC1=C(Nc2ccc(OC)cc2)C(=O)C(OC)=C(Nc2ccc(OC)cc2)C1=O,13.9%,i,i,6.2%,6.1%,-12.3%
Cc1ccc(C)c(S(=O)(=O)N2CCN(C(=O)CCc3nc4ccccc4c(=O)[nH]3)CC2)c1,-13.1%,u,i,-13.3%,20.6µM*,20.6µM*
Cc1c(C(=O)N2CCN(c3ccc([N+](=O)[O-])cc3)CC2)oc2ccccc12,-0.9%,i,i,2.8%,u,16.4µM*
CCOC(=O)/C=c1\s/c(=C\c2c(OC)ccc3ccccc23)c(=O)n1CC(=O)NCC1CCCO1 (stereo not given),7.94µM*,4.61µM*,2.31µM*,10µM*,u,20.6µM*
CCC(c1nnnn1-c1ccc2c(c1)OCCO2)N1CCN(c2ccc(OC)cc2)CC1 (stereo not given),-28.9%,u,16.4µM*,-2.3%,20.6µM*,u
CCc1ccc(N2C=C(C(=O)OC)C(c3ccc(OC)cc3)C(C#N)=C2N)cc1 (stereo not given),u,u,18.4µM*,u,u,-82.1%
CN1CCC(Oc2ccccc2Sc2ccc(C(F)(F)F)cc2)CC1,-5.2%,i,i,-4.1%,u,u
COc1ccccc1NC(NC(=O)c1cccnc1)C(Cl)(Cl)Cl (stereo not given),4.0%,i,i,-20.0%,u,2.3%
CCn1c(C(=O)NCc2ccc(F)cc2)cc2oc3ccccc3c21,x,i,u,x,20.6µM*,u
CC1Cc2cc(S(=O)(=O)N3CCN(C)CC3)ccc2N1C(=O)C1CC1 (stereo not given),-5.0%,i,i,3.0%,-6.0%,10.0%
CCc1ccccc1NC(=O)c1cc([N+](=O)[O-])ccc1N1CCOCC1,6.7%,i,i,18.7%,-19.5%,12.1%
CCC(CC)C(=O)Nc1cccc(C(=O)Nc2ccc(OC)cc2[N+](=O)[O-])c1,u,i,u,u,-22.3%,-11.7%
CN1NC(c2ccccc2)NN(C)C1=O,15.4%,i,i,-1.0%,18.4µM*,-28.6%
COc1ccc(N2CCN(Cc3cc(=O)oc4cc(C)c(Cl)cc34)CC2)cc1,10.7%,i,i,4.5%,u,-22.5%
CCOc1ccc(NC(=O)c2ccccc2OCC(=O)c2ccccc2)cc1,-2.5%,i,u,-6.4%,23.1µM*,16.4µM*
Cc1cccc(NC(=O)CSc2nc(=O)n(CCN3CCOCC3)c3c2CCC3)c1,x,x,x,x,0.0%,-2.7%
Cc1ccc(CN2C(=O)CSC(C)C2=O)cc1 (stereo not given),-1.6%,i,i,3.4%,33.6%,3.2%
COc1ccc(F)cc1C(=O)C1CCCN(Cc2cnc(N3CCCC3)s2)C1 (stereo not given),5.6%,i,i,17.6%,-1.8%,-20.2%
CC(C)(C)c1ccc(C(=O)CCC(=O)OCC(=O)NCCc2ccc(S(N)(=O)=O)cc2)cc1,29.1%,i,i,3.6%,-6.7%,0.9%
CC1CCN(c2nc3c(c(=O)n(C)c(=O)n3C)n2CCSc2nc3ccccc3s2)CC1,-9.6%,u,14.6µM*,-7.2%,10.3µM*,20.6µM*
COc1cccc(/C=N/NC(=O)CNC(=O)c2ccc3c(c2)OCCO3)c1O,u,u,i,u,16.4µM*,u
Cc1cccc(Nc2nc(-c3ccc(O)cc3O)cs2)n1,u,u,u,u,13.1%,u
CCCCn1nnnc1C(c1cc2ccccc2o1)N1CCN(c2ncccc2C#N)CC1 (stereo not given),-12.9%,i,i,-1.2%,u,18.4µM*
Cc1cccc(C)c1NC(=O)CSc1nnc(-c2ccco2)c(-c2ccco2)n1,-10.7%,i,i,10.3%,-10.8%,-23.2%
O=C(CNC(=O)N1CC(=O)Nc2ccccc21)NCc1ccccc1Cl,-3.9%,i,u,1.0%,-10.8%,-10.5%
SMILES,HT1080 IDH1KD tx,KB-3-1 cytotox,KB-V1 MDR tox,HT1080-NT tox,TDP1 cell CPT,DT40 TDP1 no CPT
COc1ccc(-c2noc(C3CCCN(C(=O)c4cccc(C)c4)C3)n2)cc1 (stereo not given),-0.2%,i,i,2.0%,16.4µM*,16.4µM*
C[C@H]1Cn2cnc(C(=O)Nc3cccc(Cl)c3)c2C(=O)N1,-4.5%,u,i,-16.6%,u,11.6µM*
CC(C)(C)c1ccc(S(=O)(=O)N2CCN(CC(O)COCC3CCCO3)CC2)cc1 (stereo not given),-2.6%,i,i,0.2%,-15.5%,-12.5%
O=C1N=C(N2CCCC2C(=O)O)S/C1=C\c1ccco1 (stereo not given),-12.0%,i,i,-2.8%,8.2µM*,18.4µM*
COc1ccc(NC(=O)c2nn(C)c(=O)c3ccccc23)cc1S(=O)(=O)Nc1ccccc1Cl,-24.2%,i,i,-13.0%,u,u
CC(C)(C)C(=O)Nc1ccc(C(=O)OC2CCCCC2)cc1,u,i,u,12.6µM*,25.9µM*,20.6µM*
CCn1c2ccccc2c2cc(NC(=O)COc3ccccc3OC)ccc21,16.4µM*,4.61µM*,6.51µM*,u,5.17µM*,3.66µM*
O=C(NCC(F)(F)F)C1C(=O)Nc2ccccc2C(=O)N1C1CCCC1 (stereo not given),14.9%,i,i,23.9%,6.4%,-6.4%
Cc1ccccc1C(=O)N1CCC[C@H]1C(=O)N1CCC[C@H]1C(=O)NCc1ccccn1,20.4%,i,i,19.0%,0.5%,-13.3%
O=C(CNC(=S)N(CCCN1CCOCC1)Cc1cccs1)NC1CCCCCCC1,-27.0%,i,i,-16.5%,u,16.4µM*
CCOC(=O)c1ccc(S(=O)(=O)N2CC(=O)Nc3ccccc32)cc1,-20.2%,i,i,-20.9%,18.4µM*,18.4µM*
COc1cc(OC)cc(-c2c(-c3cccs3)c3cc(-c4cnc(OC)nc4)ccc3n2C)c1,-2.2%,u,i,-1.2%,u,14.6µM*
CC1(C)Cc2ccccc2-c2nc(NCCO)n(-c3ccccc3)c(=O)c21,-0.5%,i,i,1.3%,18.4µM*,18.4µM*
O=C(NCc1ccco1)C1CCN(C(=O)N2CCOc3ccc(Cl)cc32)CC1,x,i,i,x,-26.6%,u
COc1ccc(-c2nc3ccccc3n2Cc2ccc(C)cc2)cc1,u,i,i,u,16.4µM*,u
CCCc1c(C)[nH]c2ccccc2c1=O,15.8%,i,i,15.6%,u,u
